Laboratory results taken from PubChem BioAssay (NCI).
This is part of a sample that, as a whole, favours compounds with a hit. Of some 83,000 tested, about 20% had one in any assay.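 Compound tested at a single concentration for 48 hours in 96-well plates; a percent growth value below 10 was scored as active.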 A number with no mark means an inactive call. Active and inactive are the calls of the source.

How the values were obtained:
Assay in all cases: NCI-60 one-dose screen, 48 h (100 = growth as untreated, 0 = no growth, -100 = all killed)
Conditions in all cases: 10 µM unless noted
T-47D breast = test system: T-47D breast
BT-549 breast = test system: BT-549 breast
MDA-MB-435 melanoma = test system: MDA-MB-435 melanoma
SW-620 colon = test system: SW-620 colon
MCF7 breast = test system: MCF7 breast
HCT-116 colon = test system: HCT-116 colon
HCC-2998 colon = test system: HCC-2998 colon
KM12 colon = test system: KM12 colon

Compound | growth (T-47D breast) | growth (BT-549 breast) | growth (MDA-MB-435 melanoma) | growth (SW-620 colon) | growth (MCF7 breast) | growth (HCT-116 colon) | growth (HCC-2998 colon) | growth (KM12 colon)
COc1cc(OC)c(NC(=O)n2ncc3cc(Nc4ncnc5ccccc45)ccc32)cc1Cl | 97.3% | 78.1% | 105% | 116% | 98.1% | 101% | 89.7% | 104%
CC(=O)NCCN | 97.5% | 102% | 107% | 107% | 104% | 102% | 97.4% | 113%
COc1cc2ncnc(-n3ncc4cc(NC(=O)Nc5ccc(Cl)c(C)c5)ccc43)c2cc1OC | 72% | 89.7% | 93.8% | 120% | 72.7% | 81.5% | 100% | 25.8%
CCCCCCCCCCCC(=O)OC(C)C(=O)Nc1ccccc1 (stereo unspecified) | 87.9% | 82% | 106% | 95.1% | 91.7% | 96.5% | 103% | 102%
COC(=O)/C=C1/CCCCC1(C)C(=O)OC (stereo unspecified) | 110% | 89.8% | 103% | 106% | 106% | 95.7% | 119% | 107%
CC(=O)c1nn(-c2ccc(C)cc2)cc1C(=O)c1cc2c(ccc3ccccc32)oc1=O | 75.2% | 85.5% | 99% | 100% | 87.5% | 89.4% | 103% | 95.1%
CCN(CC)CCOC(=O)c1cccnc1 | 96.6% | 105% | 96.3% | 103% | 95.1% | 98.1% | – | 103%
CCCC(=O)NNc1[nH]c(-c2ccc(OC)cc2)cc1C(=O)OCC | 63.9% | 99.4% | 95.2% | 95.5% | 104% | 109% | 75.2% | 98.9%
OCC(O)C(O)CC1SCCS1 (stereo unspecified) | 97.1% | 102% | 105% | 99.7% | 103% | 104% | 108% | 103%
O=C(O)c1ccc(-c2nn(-c3ccc(C(=O)O)cc3)cc2CNc2ccc(Br)cc2)cc1 | 96.6% | 98.8% | 107% | 107% | 90.3% | 101% | 102% | 98.1%
CSC1=Nc2c(c(C)c(-c3ccccc3)n2CCCCl)C2=NC(=O)CN12 | 72.4% | 61.2% | -31.4% (active) | 44.4% | 36.3% | 26.7% | 72.3% | 26.1%
CC[N+](C)(C)N | 103% | 105% | 109% | 105% | 91.7% | 99% | 113% | 107%
COc1ccccc1Nc1nnc(COc2ccc(CNC(=O)CCCC/C=C/C(C)C)cc2OC)o1 | 76.1% | 85.6% | 103% | 105% | 87.1% | 86.8% | 105% | 95.5%
CCCCCCCCC1OC1CCCCCCCC(=O)O (stereo unspecified) | 99% | 128% | 107% | 108% | 101% | 101% | 107% | 104%
CC[n+]1c(C)ccc2cc(C)ccc21 | 91.3% | 95% | 118% | 99.5% | 94.1% | 97.1% | – | 80.7%
O=Nc1c(-c2c(O)[nH]c3cc(Br)ccc23)[nH]c2ccccc12 | -31.1% (active) | 40% | 31.4% | -92.5% (active) | -40% (active) | -67.3% (active) | – | -89.9% (active)
COc1cc(CCNc2cnc3cc(N)cc(N)c3n2)cc(OC)c1 | 140% | 113% | 115% | 111% | 96.9% | 103% | 139% | 106%
CCn1cc(C(=O)O)c(=O)c2cc(F)c(N3CCN(S(=O)(=O)c4ccc(Cl)cc4)CC3)cc21 | 41.1% | 12.6% | 25.1% | 24% | 14.3% | 4.8% (active) | 24.5% | 4.3% (active)
CCOc1ccc(Br)cc1/C=C(\C#N)c1ccc([N+](=O)[O-])cc1 | 66.4% | 96.5% | 85% | 86.6% | 23.4% | 67.9% | – | 94.5%
Cc1ccc(C(=O)C(Br)C(Br)c2ccccc2)cc1 (stereo unspecified) | 71.5% | 104% | 99.8% | 27.8% | 25.7% | -65.7% (active) | 116% | 99.1%
Cc1sc(NC(=O)c2ccc(C(C)(C)C)cc2)c(C(=O)O)c1C | 87.5% | 88.8% | 96.1% | 60% | 62.2% | 45.3% | 71.2% | 28.8%
CC(C)(C)c1cc(C[P+](c2ccc(Cl)cc2)(c2ccc(Cl)cc2)c2ccc(Cl)cc2)cc(C(C)(C)C)c1O | 56.1% | 102% | 84.7% | 79.6% | 65.1% | 40.7% | 107% | 88.9%
O=C(O)/C(Br)=C/c1c[nH]c2ccc(Br)cc12 | 184% | 121% | 117% | 110% | 137% | 98.2% | 94.2% | 103%
O=C(/C=C\c1ccccc1Cl)c1ccccc1 | 91.6% | 92% | 90.5% | 82.5% | 46.8% | 53.9% | 94.6% | 66%
CCCCCC(=C/c1ccccc1)/C=N/N=C(N)N | -34.3% (active) | 46.6% | -80% (active) | – | -69.6% (active) | -56.6% (active) | -79% (active) | –
CCCCCCC(C(=O)OCC)(C(=O)OCC)C1CCCCCC1 | 91.9% | 104% | 103% | 99.1% | 96.3% | – | 100% | 105%
